Rows were chosen to be rich in hits. Some 11% of all compounds tested hit in one or more screens of this group.
AmpC no deterg – inhibitors of E. coli AmpC beta-lactamase without detergent. P00811. AmpC nitrocefin hydrolysis, absorbance 480 nm, 0.0001% Triton. Potency, µM (titrated, usually from 57.1 µM), without a hit: at the highest dose activity change, negative = inhibition, hits mostly inhibitors. 330,000 tested, 0.52% active. AID 485341;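 note: plate controls were no compound for no effect and no enzyme for full effect; nearly all actives have a fitted effect of over 20% in size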
Target sequence (P00811 whole entry, looked up): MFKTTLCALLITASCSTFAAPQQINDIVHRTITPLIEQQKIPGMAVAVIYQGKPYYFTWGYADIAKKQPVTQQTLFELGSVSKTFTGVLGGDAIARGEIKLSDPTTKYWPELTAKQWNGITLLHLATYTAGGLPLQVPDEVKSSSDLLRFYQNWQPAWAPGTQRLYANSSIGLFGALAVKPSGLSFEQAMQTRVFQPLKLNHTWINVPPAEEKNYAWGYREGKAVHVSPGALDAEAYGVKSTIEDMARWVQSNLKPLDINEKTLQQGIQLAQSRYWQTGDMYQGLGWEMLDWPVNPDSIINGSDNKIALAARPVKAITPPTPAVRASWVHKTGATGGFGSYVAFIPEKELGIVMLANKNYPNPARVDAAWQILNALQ
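AmpC (5.3 nM in the dispensed reagent) in 20 mM phosphate pH 7.0 with 0.01% (detergent screen) or 0.0001% Triton X-100 was preincubated with compounds for 15 min at room temperature. Nitrocefin was then added from an 800 uM solution, and hydrolysis was followed at 480 nm.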
AmpC detergent – AmpC beta-lactamase inhibition with detergent present | P00811 | AmpC hydrolysis of nitrocefin, absorbance 480 nm, 0.01% Triton | Potency, µM (highest dose often 114 µM), for the others: top-dose activity change, negative = inhibition, most hits filed as inhibitors | 370,000 tested, 0.041% active | AID 485294;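 note: 0% = no-compound wells and -100% = no-enzyme wells; nearly all actives have a fitted effect of over 25% in size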
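AmpC (5.3 nM in the dispensed reagent) in 20 mM phosphate pH 7.0 with 0.01% (detergent screen) or 0.0001% Triton X-100 was preincubated with compounds for 15 min at room temperature. Nitrocefin was then added from an 800 uM solution, and hydrolysis was followed at 480 nm.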
Pf growth 48h – P. falciparum growth inhibition at 48 hours (one generation); Potency, µM (titrated, usually from 28.7 µM), without a hit: at the top dose activity change, negative = inhibition, hits mostly inhibitors; AID 504832; 310,000 tested, 5.9% active; P. falciparum luciferase growth in erythrocytes, 48 h
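Cell-based growth assay: transgenic P. falciparum expressing firefly luciferase, cultured in red cells within RPMI 1640 containing 0.5% w/v Albumax, 24 mM bicarbonate and gentamycin. A drop in luciferase activity indicates inhibition.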
Pf growth 96h – inhibits malaria parasite growth, 96 h | P. falciparum luciferase reporter growth, 96 h | Potency, µM (titrated, usually from 28.7 µM), without a hit: top-dose activity change, negative = inhibition, actives largely listed as inhibitors | 320,000 tested, 6.9% active | AID 504834
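Infected RBCs, 2% Hct / 0.05% parasitemia final; luciferase-reporter P. falciparum; cpd 96 h, 37 C, 5% CO2; luciferase detection reagent; luminescence.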
HCV inh – inhibitors of hepatitis C virus infection. Huh7.5.1 HCVcc-Cre infection, luciferase reporter, 44 h. Potency, µM (top dose mostly 41.8 µM), inactives show at the top dose activity change, negative = inhibition, usual class: inhibitors. 340,000 tested, 3.4% active
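Whole-lifecycle infectious HCVcc-Cre system; cells 1,000/well, compound then virus (~0.5 moi) added 4 h after plating, 44 h culture. Luciferase read 15 sec following 15 min substrate incubation, room temp.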
AMA1 RON2 block – disrupts binding of P. falciparum AMA1 to RON2 | AID 720542 | 360,000 tested, 0.2% active | AlphaScreen AMA1-biotinylated RON2 peptide binding | Potency, µM (doses to about 58.2 µM), for inactives: at the highest dose activity change, negative = inhibition, usual class: inhibitors;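 note: 0% = vehicle wells and -100% = peptide control; nearly all actives have a fitted effect of over 45% in size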
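AMA1 (3D7) with his tag at 25 nM final met compounds first, then biotinylated RON2 peptide at 25 nM; detection used donor plus acceptor beads, 10 µg/mL apiece, read by AlphaScreen after 30 min at room temperature.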
* = called active by the depositor; [ ] = another dose, or the depositor's remark. Calls come from the whole dose curve; as a rule, active = well fitted curve in the direction sought with a large enough effect; inconclusive = small, poorly fitted or top-dose-only effect, or another doubt; inactive = no such curve, though single readings can be large; an effect the other way counts as inactive or inconclusive. Unless noted, % is set by controls: 0 for no effect and ±100 for the full control effect; potency is the fitted concentration of half-maximal effect.

Screening Cc1cccc(NC(=O)CN2c3ccccc3S(=O)(=O)c3ccccc32)c1C returned AmpC detergent -10%.
`COc1ccc([C@]23Cc4cc(OC)c(OC)cc4C(O2)c2c(cc(C)n(Cc4ccccc4)c2=O)O3)cc1` gave AmpC no deterg -21%[11.4 µM], AmpC detergent -6%[22.9 µM], Pf growth 48h inconclusive and Pf growth 96h 1.5µM*.
Screening O=C1NCCCC1C(=O)N1CCCCC1 (stereo not drawn) returned AmpC no deterg -9%, AmpC detergent 0%, Pf growth 48h 0%, Pf growth 96h 42%, HCV inh 3% and AMA1 RON2 block 49%.
For N#Cc1nc(/C=C/c2ccc(F)cc2)oc1N1CCCCC1 the results were AmpC detergent -4%.
CC1C(=O)N2CCCc3cc(NC(=O)C(=O)NCc4cccnc4)cc1c32 (stereo not drawn) was read as AmpC no deterg -7%, AmpC detergent -15%, Pf growth 48h inconclusive, Pf growth 96h inconclusive, HCV inh 1% and AMA1 RON2 block -5%.
COC(=O)c1ccc(N=NN2CCOCC2)cc1 was read as AmpC no deterg -7%, AmpC detergent -5%, Pf growth 48h 187%, Pf growth 96h 13%, HCV inh 24% and AMA1 RON2 block 13%.
`Nc1ccc2ncccc2c1N` gave AmpC no deterg 1%, AmpC detergent inconclusive, Pf growth 48h inconclusive, Pf growth 96h inconclusive, HCV inh inconclusive and AMA1 RON2 block 21%.
`Cc1cc(NC(=O)C2CCC2)n(-c2ccccn2)n1` gave AmpC no deterg 0%, AmpC detergent -11%, Pf growth 48h 9%, Pf growth 96h -18%, HCV inh 10µM* and AMA1 RON2 block -3%.
`S=C(NC1CCCCC1)N1CCOCCOCCN(C(=S)NC2CCCCC2)CCOCC1` gave AmpC no deterg 114%, AmpC detergent -3%, Pf growth 48h 12µM*, Pf growth 96h 4.7µM*, HCV inh 20% and AMA1 RON2 block -16%.
`COc1ccc(NC(=O)COc2coc(CN3c4ccccc4CC3C)cc2=O)cc1` (stereo not drawn) gave AmpC no deterg -4%, AmpC detergent -1%, Pf growth 48h inconclusive, Pf growth 96h 8.3µM*, HCV inh inconclusive and AMA1 RON2 block 0%.
CCC(=O)c1ccc(OCC(=O)Nc2cc(S(=O)(=O)N3CCCCC3)ccc2OC)cc1 was read as AmpC no deterg 6%, AmpC detergent -1%, Pf growth 48h inconclusive, Pf growth 96h inconclusive, HCV inh 11µM* and AMA1 RON2 block -10%.
`COc1ccc(-c2cc(C(=O)N3CCN(S(=O)(=O)c4ccccc4)CC3)[nH]n2)cc1` gave AmpC no deterg -10%, AmpC detergent -15%, Pf growth 48h inconclusive, Pf growth 96h 55%, HCV inh -20% and AMA1 RON2 block 2%.
For CCCCc1c(O)nc(SCC(=O)NCCc2ccc(OC)c(OC)c2)[nH]c1=O the results were AmpC no deterg -16%, AmpC detergent -10%, Pf growth 48h 27%, Pf growth 96h 5.9µM*, HCV inh 6% and AMA1 RON2 block -6%.
`COc1cccc(NC(=O)c2sc3nc(C)c(C(=O)Nc4ccc(C)cc4C)c(-c4ccc(C)o4)c3c2N)c1` gave AmpC detergent -6%.

Screens from PubChem BioAssay.
